KCNQ2 enhance: potentiators of rat KCNQ2 potassium channel. 0.54% of 310,000 active. B-score at 10 µM. CHO-K1 KCNQ2, FluxOR thallium flux fluorescence; stronger effect = higher value. O88943. AID 2239;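 active = fluorescence ratio B-score at least 3 SD of library B-scores, with initial fluorescence B-score within 3 of them, cut at about 5.3 in these data; same plate scores as AID 2156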;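 note: B-score of peak minus minimum over baseline fluorescence ratio after K+ and Tl+ stimulus; positive B-score means potentiation of KCNQ2 with more thallium influx and brighter signal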
KCNQ2 inh: inhibitors of rat KCNQ2 potassium channel; 1.1% of 310,000 active; AID 2156; B-score at 10 µM; CHO-K1 KCNQ2, FluxOR thallium flux, 20 min; stronger effect = lower value;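 active = fluorescence ratio B-score at most minus 3 library SDs, with starting brightness B-score within 2 library SDs, cut at about -5.5 in these data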
Kir21 conf inh: confirmation of mouse Kir2.1 potassium channel inhibitors; shares compounds with KCNQ2 enhance; Kir2.1-expressing cells, FluxOR thallium flux fluorescence; stronger effect = lower value; Tl flux remaining, % of negative control (stronger effect = lower value), % at 10 µM; 41% of 2,300 active; AID 2032;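 active = Primary-screen hit whose thallium flux fell at least 3 control SD below untreated wells in both duplicates, with normal baseline fluorescence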;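 note: 0% = blank wells without stimulus and 100% = stimulated no-compound controls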
HEK293 Tl flux: alters thallium flux in parental HEK293 cells, Kir2.1 counter-screen; shares compounds with KCNQ2 enhance; 19% of 2,300 active; FluxOR signal as % of negative control (100 = no effect), % at 10 µM; AID 2105; FluxOR thallium flux fluorescence; 0% = unstimulated blank wells;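 active = dye signal at least 3 control SD above or below untreated wells in both duplicates, raw fluorescence within 3, either direction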;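 note: percent is based on the flux ratio of peak minus minimum fluorescence over baseline F0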
CHO-K1 Tl ctr: parental CHO-K1 activity in KCNQ2 potentiator counter-screen | 43% of 1,200 active | AID 2282 | shares compounds with KCNQ2 enhance | activity increase over 3SD of controls, % at 10 µM | parental CHO-K1 cells, FluxOR thallium flux fluorescence; zero = vehicle mean+3SD, 100% = vehicle-minus-blank window;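 active = signal rise of at least 3 SD above the untreated control mean, in both duplicate wells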;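 note: counter screen of KCNQ2 potentiator hits so any rise reflects channel-independent effects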
KCNQ1 pot spec: selectivity of KCNQ2 potentiators: effect on human KCNQ1; CHO KCNQ1 stable, FluxOR thallium flux fluorescence; beyond 3SD, as % of vehicle-control signal; activation over 3SD threshold, % at 10 µM; shares compounds with KCNQ2 enhance; 28% of 1,200 active;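 active = fluorescence ratio rise of at least 3 SD of vehicle wells above their mean, in both replicate wells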;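 note: 0% = vehicle mean plus 3 SD and 100% = vehicle minus unstimulated blank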
Target sequence (P51787 whole entry, looked up): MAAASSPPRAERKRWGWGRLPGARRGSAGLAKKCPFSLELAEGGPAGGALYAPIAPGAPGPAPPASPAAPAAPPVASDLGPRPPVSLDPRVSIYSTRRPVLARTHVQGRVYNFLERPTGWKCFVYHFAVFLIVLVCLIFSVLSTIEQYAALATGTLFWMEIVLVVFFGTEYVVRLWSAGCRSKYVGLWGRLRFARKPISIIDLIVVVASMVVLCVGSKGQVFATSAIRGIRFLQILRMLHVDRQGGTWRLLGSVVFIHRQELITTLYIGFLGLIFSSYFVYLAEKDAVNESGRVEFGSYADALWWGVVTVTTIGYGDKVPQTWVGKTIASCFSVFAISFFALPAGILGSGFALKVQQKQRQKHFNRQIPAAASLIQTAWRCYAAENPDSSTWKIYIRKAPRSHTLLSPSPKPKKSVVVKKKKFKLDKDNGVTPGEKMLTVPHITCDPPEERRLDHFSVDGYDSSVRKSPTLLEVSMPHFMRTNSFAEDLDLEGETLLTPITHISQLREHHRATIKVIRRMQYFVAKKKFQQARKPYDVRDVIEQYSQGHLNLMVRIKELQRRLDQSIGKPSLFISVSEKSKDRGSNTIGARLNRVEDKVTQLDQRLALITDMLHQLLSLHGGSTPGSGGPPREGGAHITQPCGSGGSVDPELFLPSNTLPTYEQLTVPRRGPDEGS
KCNQ2 pot conf: rat KCNQ2 channel potentiator confirmation; AID 2287; CHO-KCNQ2 cells, FluxOR thallium flux fluorescence; potentiation, less the hit threshold, % at 10 µM; 68% of 1,200 active; shares compounds with KCNQ2 enhance;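 active = fluorescence ratio rising 3 SD or more over the vehicle control mean in both replicates, plus primary screen hit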;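 note: peak minus minimum thallium fluorescence divided by baseline after K/Tl stimulus; 0% = vehicle mean plus 3 SD and 100% = vehicle minus unstimulated blank difference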
Kir21 spec: tests whether KCNQ2 potentiators also affect mouse Kir2.1; activity over 3SD threshold, % at 10 µM; shares compounds with KCNQ2 enhance; HEK293 Kir2.1, FluxOR thallium flux fluorescence; 2% of 1,200 active;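 active = fluorescence ratio rise of at least 3 SD above the vehicle-control mean, seen in both replicates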;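 note: 0% = vehicle mean plus 3 SD and 100% = vehicle minus no-stimulus blank window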
KCNQ2 W236L MoA: KCNQ2 potentiators acting on retigabine-insensitive rat KCNQ2 W236L mutant. shares compounds with KCNQ2 enhance. CHO KCNQ2-W236L, automated patch clamp current. current increase over 3SD of negative controls (%), stronger effect = higher value, % at 25 µM. 10% of 940 active. AID 2558;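 active = current increase at least 3 SD of the untreated controls above them in both duplicate recordings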
An asterisk follows results filed as active; i = inactive; x = no result given. Hits are enriched below; roughly 1.6% of the tested compounds scored in any of these assays.

SMILES	KCNQ2 enhance	KCNQ2 inh	Kir21 conf inh	HEK293 Tl flux	others
COc1ccc(Cn2ccnc2SCC(=O)Nc2ccccc2F)cc1	x	i	x	x
S=c1nc[nH]c2c1cnn2-c1ccccc1	10*	i	i	162%*	CHO-K1 Tl ctr=32*;KCNQ1 pot spec=-9;KCNQ2 pot conf=2.7*;Kir21 spec=-37;KCNQ2 W236L MoA=i
Cc1ccc(NC(=O)CN2CCN(CCN=CC3=C(O)CC(c4ccc(C)cc4)CC3=O)CC2)cc1 (stereo not given)	x	i	x	x
CCn1c(CNc2cccc(C(F)(F)F)c2)n[nH]c1=S	x	i	x	x
Cc1nc(Nc2cccc(C(C)O)c2)c2nnn(Cc3ccc(F)cc3)c2n1 (stereo not given)	3	i	x	x
COc1ccc(C[C@H]2CN3C(=NC[C@@H]3C(C)C)N2CCNC(=O)c2ccc(C)c(Br)c2)cc1	x	i	49%*	i
Cc1ccc(NC(=O)Cc2ccccc2)c(C)c1	6.4*	i	x	x	CHO-K1 Tl ctr=3.4*;KCNQ1 pot spec=-5;KCNQ2 pot conf=7.4*;Kir21 spec=-48;KCNQ2 W236L MoA=i
COc1cc(/C=C2\C(=O)ON=C2c2ccccc2)cc(Br)c1O	2	i	i	51%*
CCN(CC(=O)NC(=O)NCc1ccccc1)Cc1ccccc1	x	i	x	x
Cn1c(-c2ccccc2)cnc1NCc1ccc(-c2ccccc2)cc1	x	i	x	x
COc1ccc(C(=O)COc2ccc(C)cc2NC(C)=O)cc1	1.4	i	x	x
CCCn1c(NCc2ccc3c(c2)OCO3)nc2ccccc21	x	i	x	x
Cc1ccc(C(C)NC(=O)c2cccs2)cc1 (stereo not given)	1.8	i	x	x
Cc1ccc(S(=O)(=O)NCCSc2nnnn2-c2ccccc2)cc1	0.37	i	68%*	i
CC(=O)NCC1(O)CCCC(C)C1 (stereo not given)	x	i	x	x
N#CCC(=O)Nc1ccc(C(=O)NCc2cccc(Cl)c2)cc1	0.62	i	x	x
O=C(CCC1CCCC1)Nc1cccc(Cc2ccncc2)c1	6.3*	i	i	i	CHO-K1 Tl ctr=94*;KCNQ1 pot spec=-6;KCNQ2 pot conf=-10;Kir21 spec=-30
COc1ccc(/C=C/C(=O)c2ccc(O)cc2)cc1COc1ccc(F)cc1	x	i	x	x
Cc1ccc(S(=O)(=O)CC(O)COc2ccc(F)cc2Cl)c(C)c1 (stereo not given)	0.26	i	52%*	i
COc1cc(SC)ccc1C(=O)Nc1ccc2ncccc2c1	x	i	x	x
OC1CCCN(Cc2ccc3ccc4cccc5ccc2c3c45)C1 (stereo not given)	x	i	48%*	i
CN(C)C(CNC(=O)CCc1nc2cc(Cl)ccc2n(Cc2ccccc2)c1=O)c1ccccc1 (stereo not given)	x	i	74%*	i
C=CCn1c(=O)c(C(=O)Nc2ccc(C)cn2)c(O)c2ccccc21	x	i	x	x
Clc1ccc(OCCOCCNCc2ccccc2)cc1Cl	x	i	22%*	i
COc1cc2c(cc1OC)CN(c1ccc3ccccc3n1)CC2	x	i	56%*	132%*
SMILES	KCNQ2 enhance	KCNQ2 inh	Kir21 conf inh	HEK293 Tl flux	others
Cc1ccc(S(=O)(=O)n2ccc3c(OCCOCCNCc4ccc(F)cc4)cccc32)cc1	x	i	x	x
O=C(CC12CC3CC(CC(C3)C1)C2)Nc1cccc2ncccc12	11*	i	i	i	CHO-K1 Tl ctr=-17;KCNQ1 pot spec=-16;KCNQ2 pot conf=45*;Kir21 spec=-28;KCNQ2 W236L MoA=i
COc1cc(C(=O)NC(=S)Nc2ccc3[nH]c(=O)[nH]c3c2)cc(OC)c1OC	1.7	i	x	x
CC(=O)N(Cc1ccccc1)c1c(N)nc(N)[nH]c1=O	0.94	i	x	x
Cc1cccc(C(=O)C2CCN(S(=O)(=O)c3cccc(C(=O)O)c3)CC2)c1	0.31	i	x	x
CCc1nc(N2CCCCC2C(=O)O)c2oc3ccccc3c2n1 (stereo not given)	1.4	i	x	x
CC(C)(C)c1ccc(S(=O)(=O)N(CCCN2CCOCC2)Cc2cccs2)cc1	1.4	i	x	x
COC(=O)C1=C(C)N(Cc2ccccc2)C(=NCCc2ccccn2)N[C@H]1c1cccc(F)c1	0.46	i	40%*	i
Cn1ccc2c([N+](=O)[O-])cccc2c1=O	x	i	x	x
Nc1nc(CSCCO)nc(Nc2ccccc2)n1	0.22	i	x	x
Cn1c(CNC(=O)c2ccco2)nnc1SCC(=O)c1ccc(Br)cc1	0.87	i	x	x
Cc1ccc(SC[C@H](C)CN2CC[C@H](NC(=O)OCc3ccccc3)CCC2=O)cc1	x	i	x	x
CCOC(=O)C1CCN(C(=O)c2cc3cc(C)ccc3[nH]2)CC1	x	i	x	x
O=C1c2ccccc2C(Nc2ccc(S(=O)(=O)N3CCCCCC3)cc2)N1c1ccccn1 (stereo not given)	x	i	x	x
O=C(COc1ccc(Cl)cc1)Nc1ccc2c(c1)nc1n2CCOC1	1.1	i	x	x
O=C(O)c1cn2c3c(ccc(Cl)c3c1=O)OCC2	0.04	i	x	x
O=C(CC1CC2CCC1C2)NCc1cccs1 (stereo not given)	5.3*	i	i	i	CHO-K1 Tl ctr=-18;KCNQ1 pot spec=27*;KCNQ2 pot conf=13*;Kir21 spec=-36;KCNQ2 W236L MoA=i
Cc1oc2c(C)c3oc(=O)c(CCC(=O)NCCN4CCOCC4)c(C)c3cc2c1C	0.71	i	x	x
CCn1c(C(=O)N2CCCC(C(=O)O)C2)cc2sccc21 (stereo not given)	0.84	i	x	x
CCc1ccccc1NC(=O)NC(C)c1ccc2c(c1)OCO2 (stereo not given)	1.6	i	x	x
Cc1cccc(CS(=O)(=O)c2ncc(Cl)c(C(=O)NCc3ccccc3)n2)c1	x	i	x	x
O=S(=O)(c1ccc2nc(N3CCN(c4ccccc4)CC3)ccc2c1)N1CCCCC1	0.04	i	x	x
CC1CCN(CC(=O)N2c3ccccc3CC2C)CC1 (stereo not given)	0.66	i	x	x
COC(=O)CN1C(=O)Nc2ccc(Cl)cc2C1c1ccccc1 (stereo not given)	1.8	i	x	x
CC(C)[C@H]1CN=C2N(CCNC(=O)CCC3CCCCC3)[C@H](Cc3ccc(O)cc3)CN21	x	i	x	x
CN(C)CCCOC(=O)c1sc2ccccc2c1Cl	x	i	29%*	i

Assay outcomes: PubChem, Johns Hopkins Ion Channel Center
